In PubChem BioAssay AID1984 (Sanford-Burnham Center for Chemical Genomics, 2009):
Among all 290,000 compounds or so, about 35 (0.01%) were called active. The sample holds actives, similar compounds and a random draw of the others, so the mix is not that of the screen. A number with no mark means an inactive call.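 The calls were made as follows: active = EGFP signal decrease of at least 30% at 10 µM or well 3 SD below plate mean, unless failing retest; inactive = the rest, including hits failing retest or dose response.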

molecular target: p/CIP-EGFP fusion (nuclear receptor coactivator 3, mouse) (UniProt Q05BA5); assay: p/CIP-EGFP fusion destabilizers, primary screen, fluorescence, F442A cells (AID 1984); details: 16 h, at 10 µM, stronger effect = higher value
Sequence (Q05BA5 1-1403): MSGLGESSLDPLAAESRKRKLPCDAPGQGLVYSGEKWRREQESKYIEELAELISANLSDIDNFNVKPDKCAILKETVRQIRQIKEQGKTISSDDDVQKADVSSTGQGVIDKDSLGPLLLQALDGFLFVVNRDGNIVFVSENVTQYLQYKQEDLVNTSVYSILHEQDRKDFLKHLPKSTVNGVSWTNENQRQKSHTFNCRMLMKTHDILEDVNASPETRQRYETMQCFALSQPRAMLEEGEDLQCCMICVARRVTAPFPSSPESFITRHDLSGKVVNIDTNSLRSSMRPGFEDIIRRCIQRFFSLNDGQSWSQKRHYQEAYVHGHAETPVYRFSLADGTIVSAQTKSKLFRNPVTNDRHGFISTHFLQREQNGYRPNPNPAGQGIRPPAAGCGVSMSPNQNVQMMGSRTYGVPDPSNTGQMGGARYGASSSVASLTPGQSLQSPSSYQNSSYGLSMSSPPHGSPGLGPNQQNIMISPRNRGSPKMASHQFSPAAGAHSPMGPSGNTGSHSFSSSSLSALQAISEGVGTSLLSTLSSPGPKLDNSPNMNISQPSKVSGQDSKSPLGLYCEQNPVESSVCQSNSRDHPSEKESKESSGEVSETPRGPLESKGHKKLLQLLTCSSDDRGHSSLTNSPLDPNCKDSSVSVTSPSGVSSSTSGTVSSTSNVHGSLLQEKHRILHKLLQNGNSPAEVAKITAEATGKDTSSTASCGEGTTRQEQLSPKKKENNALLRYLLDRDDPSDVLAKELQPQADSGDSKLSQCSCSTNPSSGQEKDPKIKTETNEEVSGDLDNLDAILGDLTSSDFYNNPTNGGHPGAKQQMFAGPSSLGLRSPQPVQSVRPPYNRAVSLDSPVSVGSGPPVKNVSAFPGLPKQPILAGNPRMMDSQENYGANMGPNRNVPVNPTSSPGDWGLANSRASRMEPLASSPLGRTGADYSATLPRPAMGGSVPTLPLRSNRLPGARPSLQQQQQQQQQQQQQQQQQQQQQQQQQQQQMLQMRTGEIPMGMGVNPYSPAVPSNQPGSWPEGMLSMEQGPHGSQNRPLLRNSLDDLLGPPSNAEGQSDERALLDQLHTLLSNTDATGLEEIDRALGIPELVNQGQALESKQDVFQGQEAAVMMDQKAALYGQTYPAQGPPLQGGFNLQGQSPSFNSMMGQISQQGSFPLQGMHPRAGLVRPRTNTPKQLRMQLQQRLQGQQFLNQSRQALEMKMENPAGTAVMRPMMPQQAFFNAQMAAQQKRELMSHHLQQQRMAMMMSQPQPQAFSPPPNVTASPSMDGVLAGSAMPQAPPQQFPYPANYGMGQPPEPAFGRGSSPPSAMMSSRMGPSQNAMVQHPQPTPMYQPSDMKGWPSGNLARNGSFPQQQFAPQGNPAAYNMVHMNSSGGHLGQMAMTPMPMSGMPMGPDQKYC

| SMILES | decrease of EGFP signal |
| --- | --- |
| O=C(O)c1ccccc1C(=O)NC1=NN(c2ccccc2)CC1 | 13.1% |
| C=CCNC(=S)NNC(=O)COc1c(Cl)cc(Cl)cc1Cl | -6.1% |
| COc1cc(NC(=O)c2ccc(-c3csc(C)n3)cc2)c(OC)cc1Cl | -15.5% |
| Cc1ccc(N(Cc2cc(=O)[nH]c3ccccc23)C(=O)CCl)cc1 | -8.8% |
| COCCCNc1nc2c(-c3cccc(C)c3)nnn2c2ccc(Cl)cc12 | -12% |
| CCN1N=C(c2ccccc2)CCC1=O | 5.6% |
| CC1C(=O)N(Cc2ccccc2)c2ccccc2N1C(=O)c1ccccc1 (stereo not drawn) | -15.4% |
| CNc1[nH]ncc1[N+](=O)[O-] | 11.8% |
| COc1ccc(NC2CCCN(C(=O)c3ccncc3)C2)cc1 (stereo not drawn) | -13.8% |
| COc1ccc(C(=O)NC(=S)NC2CCCCC2)cc1 | -9.4% |
| NC(=O)c1ccc(Nc2ccc3c(c2)CCC3)c([N+](=O)[O-])c1 | -5% |
| CC(C)(C)C1CCc2c(sc3nc(SCC(N)=O)nc(N)c23)C1 (stereo not drawn) | -4.6% |
| CN(C)CCN(C(=O)C1CCCCC1)c1nc2cc3c(cc2s1)OCO3 | -21.2% |
| C/C(=N\NC(=O)c1ccc2ccccc2c1)c1cccnc1 | -18.3% |
| Cc1ccc(C(=O)N/C(=C\c2cn(C)c3ccccc23)C(=O)N2CCN(C)CC2)cc1 | 3.7% |
| CC(=O)N1CCOc2ccc(S(=O)(=O)N3CCC(C(=O)Nc4ccccc4F)CC3)cc21 | 11.8% |
| Cc1nc2nc(SCC(=O)Nc3cccc(F)c3)[nH]c2cc1Br | -0.1% |
| Nc1c(N(CCO)C(=O)C2CCCCC2)c(=O)[nH]c(=O)n1Cc1ccccc1 | -13.9% |
| Cc1ccc(NC(=O)CSc2nnc(CNC(=O)c3ccccc3F)o2)cc1Cl | -13% |
| CCOC(=O)C1CCN(Cc2nnc(-c3cccc(Br)c3)o2)CC1 | -16.9% |

| SMILES | decrease of EGFP signal |
| --- | --- |
| CC(C(=O)N1CCN(c2ccccc2F)CC1)c1ccc([N+](=O)[O-])cc1 (stereo not drawn) | 1.2% |
| Cc1nn(C)c(Cl)c1CN1CCC(Oc2ccc(C(=O)N3CCCC3)cc2)CC1 | -12% |
| O=C1NC(=O)C(c2ccc(Cl)cc2)N1 (stereo not drawn) | -72.8% |
| CCOc1cc(CN2CCCC(CO)(Cc3ccc(F)cc3F)C2)ccc1OC (stereo not drawn) | -5.3% |
| CS(=O)(=O)N1CCN=C1SCc1ccc(F)cc1 | 10.9% |
| Cc1ccc(CNC(=O)CSc2nnc3c(n2)[nH]c2ccc(F)cc23)cc1 | -14.9% |
| CC(C)NC(=O)N1CCN(c2ccncc2S(=O)(=O)N2CCCCC2)CC1 | 5.9% |
| CC(=O)c1cccc(NC(=O)CN2C(=O)c3cccnc3Oc3ccc(Cl)cc32)c1 | -7.6% |
| COCc1ccc(CN2CCC(Oc3ccc(C(=O)NCc4ccccn4)cc3)CC2)o1 | -10.7% |
| CCc1ccc(OCC(=O)N(Cc2ccccc2)C2CCS(=O)(=O)C2)cc1 (stereo not drawn) | -11.2% |
| Cc1c(S(=O)(=O)N2CC(C)CC(C)C2)c(=O)n(C)c(=O)n1C (stereo not drawn) | 4.7% |
| COc1cccc(NC(=O)NCCN2CCCCC2)c1 | -6.2% |
| O=C(CCCCCn1c(=S)[nH]c2ccsc2c1=O)NC1CCCCC1 | 1.2% |
| CCOc1ccc2c(c1)c(=O)c(S(=O)(=O)c1ccc(C)cc1)cn2CC | -6% |
| CCCCC(=O)Nc1c2c(nn1-c1ccc([N+](=O)[O-])cc1)CS(=O)(=O)C2 | -0.5% |
| Cc1ccc(OCC(=O)Nc2ccccc2C(=O)NC2CC2)cc1C | 1.1% |
| OC(CNC1CCCC1)COc1ccc(F)cc1 (stereo not drawn) | 26.4% |
| N#Cc1ccc(C2N=C(c3ccccc3)NO2)cc1 (stereo not drawn) | -11.6% |
| O=C(COc1cccc(Cl)c1)NCc1ccccc1 | -3.1% |
| COc1ccc(C(=O)NC(C)CCc2ccccc2)c(OC)c1 (stereo not drawn) | -12.7% |

| SMILES | decrease of EGFP signal |
| --- | --- |
| COc1ccccc1N(CC(=O)NC1CCCC1)C(=O)C1(C)CC(=O)N=C2C=CC(C)=CN21 (stereo not drawn) | -13.7% |
| C=CCNC(=O)COC(=O)CNC(=O)c1cc(Cl)cc([N+](=O)[O-])c1 | 32% (active) |
| O=C(Nc1ccc(O)cc1)c1ccc(NC(=O)c2ccco2)cc1 | -4.6% |
| CC1(C)C=C2[C@H]3CC[C@@H]4[C@@]5(C)CCC(=O)C(C)(C)[C@@H]5CC[C@@]4(C)[C@]3(C)CC[C@@]2(C(=O)O)CC1 | -6.3% |
| COc1ccc(CCNC(=O)CCc2cn(C)c3ccccc23)c(OC)c1 | -1.8% |
| CC1CN(S(=O)(=O)c2cccc(C(F)(F)F)c2)CN1C(=O)N1CCOCC1 (stereo not drawn) | -19% |
| Cc1cc(C)c2nc(N3CCC(C(=O)NCCN4CCOCC4)CC3)sc2c1 | -53.2% |
| Cc1cc(C)cc(OCC(=O)Nc2cc(NC(=O)COc3cc(C)cc(C)c3)cc(C(=O)O)c2)c1 | 13.4% |
| C=C(C)C(=O)O[C@H]1C/C(C)=C\C(=O)/C=C(\C)[C@H](O)[C@@H]2OC(=O)C(=C)[C@@H]21 | -31.6% |
| O=C(OCC(=O)N1CCN(C(=O)c2ccco2)CC1)c1cccc(O)c1 | 2.2% |
| Cc1cccc(N2Cc3ccccc3C2=NC(=O)c2ccc(Cl)nc2)c1 | -1.5% |
| CCOc1ccc(S(=O)(=O)N2CCC(c3ccccc3)CC2)cc1C(=O)O | 2.8% |
| NC(=O)CC(NC(=O)Cc1ccc(Br)cc1)c1ccc(NC2CC3CCC2C3)c([N+](=O)[O-])c1 (stereo not drawn) | 3.9% |
| Cc1ccc(C(=O)NC2CCN(C(=O)Nc3ccccc3Cl)CC2)cc1 | 5.4% |
| CCCn1c(NC(=O)C23CC4CC(CC(O)(C4)C2)C3)nc2ccccc21 | 0.5% |
| O=[N+]([O-])c1ccc2oc(-c3cccc(O)c3)nc2c1 | 7.6% |
| CNC(=O)c1sc(NCc2ccccc2OC)nc1C | -5% |
| Cc1cccc(-c2nc3ccc(C(=O)NCCN4CCN(C)CC4)cc3nc2-c2cccc(C)c2)c1 | -5% |
